# Compound activity (PubChem)
# L3MBTL1 block: inhibitors of human L3MBTL1. Q9Y468. AlphaScreen L3MBTL1–H3K9me1 peptide binding. Potency, µM (top dose mostly 57.1 µM), usual class: inhibitors. 0.66% of 230,000 active. AID 485360; also: nearly all actives have a fitted effect of over 60% in size
#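 L3MBTL1 (50 nM) pre-complexed 30 min with biotinylated H3(1-15)K9me1 peptide (75 nM), then compounds added for 30 min at room temperature; AlphaScreen streptavidin donor/nickel chelate acceptor beads (10 ug/mL final) read after 30 min dark incubation.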
# Sfp inh: Sfp phosphopantetheinyl transferase inhibition; Biochemical Sfp PPTase activity, qHTS; AID 1490; 3.5% of 310,000 active; Potency, µM, hits mostly inhibitors;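 also: the enzyme is Sfp with the accession as filed and its product quenches rhodamine fluorescence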
#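 Compounds were incubated with enzyme (final 15 nM) for 15 min at room temperature before substrate addition started the reaction. Fluorescence at 525 nm excitation, 598 nm emission was recorded immediately and after 30 minutes.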
# BAZ2B inh: BAZ2B (human) inhibition | 4.4% of 360,000 active | AlphaScreen BAZ2B-H3K14Ac peptide displacement | AID 504333 | Potency, µM (doses to about 114 µM), usual class: inhibitors; also: nearly all actives have a fitted effect of over 60% in size
#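 AlphaScreen displacement of biotin-H3(5-23)K14Ac peptide (50 nM final) from BAZ2B (50 nM final) in PBS pH 7.4, 0.01% Tween-20; complex preformed 30 min RT, then compounds (top 110 uM) 30 min RT, beads 20 min dark.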
# G9a inh: blocks human histone lysine methyltransferase G9a; Potency, µM (titrated, usually from 102 µM), hits mostly inhibitors; G9a H3K9 monomethylation, AlphaScreen, 2 h; 8.8% of 350,000 active; Q96KQ7; also: nearly all actives have a fitted effect of over 75% in size
# Target sequence (Q96KQ7 913-1193 limits assumed): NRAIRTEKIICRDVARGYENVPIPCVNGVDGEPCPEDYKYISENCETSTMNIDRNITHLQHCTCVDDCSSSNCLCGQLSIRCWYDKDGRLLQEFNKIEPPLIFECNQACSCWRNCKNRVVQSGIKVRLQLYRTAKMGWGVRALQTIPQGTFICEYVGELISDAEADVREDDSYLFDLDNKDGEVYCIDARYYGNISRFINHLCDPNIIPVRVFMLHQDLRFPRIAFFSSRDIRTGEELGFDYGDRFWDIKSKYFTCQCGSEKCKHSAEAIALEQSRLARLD
#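 G9a (20 nM) preincubated 15 min RT with compounds, then 500 nM biotinylated H3K9 peptide and 20 uM SAM added; 2 h RT reaction. Monomethyl-H3K9 product detected by AlphaScreen with anti-H3K9me1 antibody, streptavidin donor and anti-rabbit IgG acceptor beads.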
# HP1b binding inh: inhibitors of HP1-beta chromodomain binding to methylated histone tails; 0.56% of 390,000 active; Potency, µM (top dose mostly 114 µM), usual class: inhibitors; AID 540317; AlphaScreen HP1-beta / biotin-H3K9me3 peptide binding; also: nearly all actives have a fitted effect of over 70% in size
# Target sequence (P83916 whole entry, looked up): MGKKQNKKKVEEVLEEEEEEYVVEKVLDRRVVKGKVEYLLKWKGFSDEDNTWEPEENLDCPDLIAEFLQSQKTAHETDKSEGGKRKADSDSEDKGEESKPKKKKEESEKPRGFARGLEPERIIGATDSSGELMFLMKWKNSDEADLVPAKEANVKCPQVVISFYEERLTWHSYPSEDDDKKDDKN
#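 Compound inhibition of the preformed complex between 50 nM HP1-beta and 50 nM biotinylated H3K9me3 peptide was read by AlphaScreen. Buffer was PBS pH 7.4 with 0.01% Tween-20. Incubations ran 30 min at room temperature, with 10 ug/mL donor/acceptor beads.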
# JMJD2A Tudor inh: blocks the human JMJD2A Tudor domain | O75164 | AlphaScreen JMJD2A-Tudor / H3K4me3 peptide binding | Potency, µM (highest dose often 114 µM), usual class: inhibitors | 4.4% of 390,000 active; also: nearly all actives have a fitted effect of over 50% in size
# Hits are given with their value; n = inactive; u = inconclusive; x = no result shown; [ ] = remark or other dose. Sampled rows, rich in hits. Any-hit rate of the full collection: about 12%. Calls follow the shape of the dose curve; as a rule, active = well fitted curve in the direction sought with a large enough effect; inconclusive = small, poorly fitted or top-dose-only effect, or another doubt; inactive = no such curve, though single readings can be large; an effect the other way counts as inactive or inconclusive.
SMILES,L3MBTL1 block,Sfp inh,BAZ2B inh,G9a inh,HP1b binding inh,JMJD2A Tudor inh
O=C(NNS(=O)(=O)c1ccc(Cl)cc1)c1cccs1,n,n,u,n[12.7 µM],n,n
Cc1ccc(/C=N/n2c(C)n[nH]c2=S)o1,n,n,n,u,n,5µM
OCCNCCOCCOc1ccccc1-c1ccccc1,n,u,u,8.9µM,u,3.2µM
NC1(C(=O)O)CCc2cc(C(=O)O)ccc21 (stereo not given),x,u,x,4.5µM,x,x
COc1ccc(CN2CCNC(=O)C2CC(=O)NCCc2cnccn2)cc1C (stereo not given),x,n,n,79µM,n,n
Cc1ccc(CSc2nc3ccccc3c(=O)[nH]2)cc1,x,n,n,n,n,n
O=C(CSc1ncnc2ccccc12)NCc1ccco1,n,n,n,n,n,u
Cc1ccc(S(=O)(=O)N(C)/N=C2/C(=O)N(CC(=O)O)c3ccccc32)cc1,x,n,n,14.1µM,n,u
CN(C)S(=O)(=O)c1cccc(NC(=S)N/N=C/C(c2ccccc2)c2ccccc2)c1,n,u,n,25µM,n,u
COC(=O)c1c(-c2ccco2)csc1NC(=O)C1CC=CCC1C(=O)O (stereo not given),n,13µM,n,u,n,n
Cc1cccnc1NC(=O)Nc1cccc2ccccc12,x,n,n,7.1µM,n,n
O=C(COC(=O)/C=C/c1ccc(OC(F)F)cc1)NC1CCCCCCC1,n,x,n,u,n,n
CCCC1O[C@@H]2C[C@H]3[C@@H]4CCC5=CC(=O)C=C[C@]5(C)[C@H]4[C@@H](O)C[C@]3(C)[C@]2(C(=O)CO)O1 (stereo not given in full),n,n,n,n,n,n
O=C(Cc1cc(C(=O)O)c2ccccc2n1)Nc1ccccc1,x,n,n,35µM,n,n
COc1ccc(-n2c(Cc3cccn3C)nnc2SCC(=O)Nc2ccccc2C)cc1,n,n,n,u,n,n
Clc1ccc(-c2csc(N/N=C\c3cccnc3)n2)cc1,n,56µM,n,10µM,n,n
Cc1ccc(-c2nc3ccccc3[nH]2)s1,n,50µM,n,7.9µM,n,n
Cc1ccc(C(=O)CC(=O)c2ccccc2)cc1,n,n,n,n,n,n
CC(=O)c1ccccc1NS(C)(=O)=O,n,n,n,n,n,n
CCOc1cc(/C=C2\C(=O)ON=C2c2ccccc2)cc(Br)c1O,x,79µM,28µM,25µM,u,25µM
CN(C)C/C=C(\c1ccc(Br)cc1)c1cccnc1,n,n,n,n[21.5 µM],n,u
CCC(C(=O)NC1CCCCC1)n1c(SCc2ccccc2F)nc2ccncc21 (stereo not given),n,n,n,u,n,n
Cn1c(CNC(=O)c2cccs2)n[nH]c1=S,n,n,n,28µM,n,14µM
COc1ccc(Nc2nccc(-c3cccc(N)c3)n2)cc1,x,n,56µM,n,n,n
O=C(COC(=O)c1ncc(Cl)c(Cl)c1Cl)NC1CCCCCC1,n,x,n,40µM,n,n
SMILES,L3MBTL1 block,Sfp inh,BAZ2B inh,G9a inh,HP1b binding inh,JMJD2A Tudor inh
COc1ccccc1CNS(=O)(=O)CCNC1CCCCC1,x,x,x,x,n,n
COc1ccc(/C=N/NC(=O)c2cc(O)c(O)c(O)c2)cc1Cn1cc([N+](=O)[O-])cn1,x,n,10µM,14µM,u,10µM
COc1ccc2c(c1)c1ccccc1n2C,n,n,n,n,n,n
CCOC(=O)c1sc(N2C(=O)C(O)=C(C(=O)c3ccc(C)o3)C2c2ccc(OC)c(OC)c2)nc1C (stereo not given),x,n,n,n,n,n
C=CCN1C(=O)c2ccc(C(=O)N(C)CC(=O)Nc3c(C)cccc3C)cc2C1=O,n,x,n,50.1µM,n,n
CCN(CC)S(=O)(=O)c1ccc(N(C)C)c(NC(=O)CSCc2c(C)noc2C)c1,x,n,n,x,n,n
